Compounds with a hit are over-represented: about 10% of the library has one in this group of screens.
HEK cytotox = kills HEK 293 cells. HEK 293 viability, ATP luminescence (CellTiter-Glo), 48-72 h. Potency, µM (titrated, usually from 115 µM), inactives show top-dose activity change, negative = cytotoxicity, usual class: inhibitors. 94,000 tested, 6.6% active. AID 1345083; further: on the % scale 0 is the no-effect control and ±100 the full control effect; nearly all actives have a fitted effect of over 60% in size
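HEK 293 cells at 250 cells/well were exposed to compounds by pintool transfer for 48 or 72 hr at 37 degree Celsius, 5% CO2. Viability was read as ATP-coupled luminescence with CellTiter-Glo after 10 min at room temperature.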
FLuc inh = Photinus pyralis luciferase inhibition. P08659. purified P. pyralis luciferase, luminescence, biochemical. Potency, µM (series often up to 115 µM), usual class: inhibitors. 76,000 tested, 2.5% active; further: on the % scale 0 is the no-effect control and ±100 the full control effect; nearly all actives have a fitted effect of over 65% in size
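Biochemical qHTS: compound (6-point titration) added to 10uM D-luciferin plus 10uM ATP in Tris acetate pH 7.5 buffer with Mg, Tween-20 and BSA, then purified enzyme at 10nM; light output imaged.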
GPT2 inhibitor = inhibitors of human GPT2 alanine aminotransferase; Q8TD30; Recombinant GPT2, coupled pyruvate oxidase/HRP Amplex Red fluorescence; Potency, µM (titrated, usually from 57.7 µM), without a hit: at the highest dose activity change, negative = inhibition, hits mostly inhibitors; 100,000 tested, 0.25% active; AID 1671188; further: on the % scale 0 is the no-effect control and ±100 the full control effect; nearly all actives have a fitted effect of over 60% in size
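Fluorescence read-out: pyruvate from GPT2 turnover coupled to pyruvate oxidase, HRP and Amplex Red (0.2mM ThPP, 0.2U/mL PO and HRP, 50uM Amplex final). Substrates 250uM a-KG, 2mM L-alanine; enzyme 10ng/uL; 30 min RT.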
hNpr1 antagonist = human Npr1 receptor antagonism. P16066. HEK293 hNpr1 GloSensor cGMP, ANP-stimulated luminescence. Potency, µM (titrated, usually from 46.3 µM), inactives show at the highest dose activity change, negative = inhibition, usual class: inhibitors. 76,000 tested, 1.6% active. AID 1347048; calls by dose curve; further: on the % scale 0 is the no-effect control and ±100 the full control effect; nearly all actives have a fitted effect of over 60% in size
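Compound pre-incubated 30 min at room temperature on GloSensor-loaded HEK293 cells stably carrying hNpr1 and the pGS-40F cGMP biosensor. Stimulation uses hNppA at 0.1 nM final; luminescence is taken at baseline and 20 min post-agonist.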
3T3 cytotox = kills NIH 3T3 cells; Potency, µM (doses to about 96.7 µM), without a hit: top-dose activity change, negative = cytotoxicity, hits mostly inhibitors; 94,000 tested, 4.3% active; NIH 3T3 viability, CellTiter-Glo ATP luminescence, 48-72 h; further: on the % scale 0 is the no-effect control and ±100 the full control effect; nearly all actives have a fitted effect of over 55% in size
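First NIH 3T3 cells are plated at 400 cells/well; next compound is pinned in; then plates incubate 48 or 72 hr at 37 °C; finally CellTiter-Glo is added and luminescence read after 10 min.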
Npr1 antag conf = hNpr1 antagonism, confirmation assay; 1,400 tested, 76% active; AID 1347044; shares compounds with hNpr1 antagonist; HEK293 hNpr1 cGMP GloSensor luminescence, ANP-stimulated; Potency, µM (highest dose often 57.6 µM), without a hit: at the highest dose activity change, negative = inhibition, usual class: inhibitors; calls by dose curve; further: nearly all actives have a fitted effect of over 70% in size
NPR2 antag = hNpr2 antagonism, selectivity versus Npr1 | shares compounds with hNpr1 antagonist | HEK293 hNpr2 GloSensor cGMP luminescence, CNP-stimulated | Potency, µM (top dose mostly 57.6 µM), inactives show at the top dose activity change, negative = inhibition, actives largely listed as inhibitors | 1,400 tested, 67% active; calls by dose curve; further: nearly all actives have a fitted effect of over 70% in size
FLuc inh counter = counter-screen for Npr1 antagonists: firefly luciferase inhibitors. shares compounds with hNpr1 antagonist. purified FLuc enzyme, luminescence, Km substrate. Potency, µM (top dose mostly 57.6 µM), without a hit: at the top dose activity change, negative = inhibition, most hits filed as inhibitors. 1,400 tested, 0.7% active. AID 1347047; further: 0% is about no effect
GloSensor ctrl = control cell line activity, Npr1 antagonist counter-screen | shares compounds with hNpr1 antagonist | Potency, µM (doses to about 57.6 µM), for inactives: at the top dose activity change, negative = inhibition, hits mostly inhibitors | 1,400 tested, 69% active | AID 1347051 | HEK293 GloSensor cGMP, SNP-stimulated, luminescence; calls by dose curve; further: on the % scale 0 is the no-effect control and ±100 the full control effect; nearly all actives have a fitted effect of over 70% in size
Active calls of the source: *; i = inactive; ? = inconclusive; . = no result given; [ ] = dose if it differs, or a comment. Unless noted, the call rests on the fitted dose curve; in most records, active means well fitted curve in the direction sought with a large enough effect; inconclusive means small, poorly fitted or top-dose-only effect, or another doubt; inactive means no such curve, though single readings can be large; an effect the other way counts as inactive or inconclusive. Potency means the concentration at half of the fitted maximal effect.

SMILES | HEK cytotox | FLuc inh | GPT2 inhibitor | hNpr1 antagonist | 3T3 cytotox | Npr1 antag conf | NPR2 antag | FLuc inh counter | GloSensor ctrl
COc1ccc(CN2CCNc3cnc(OCc4cccnc4)cc3C2)cc1 | ? | i | i | ? | -23.5%[138 µM] | . | . | . | .
Cc1noc(-c2ccco2)c1C(=O)NCc1cccc2ccccc12 | ? | i | ? | 12.6µM* | ? | 24.3µM* | ? | 2.7% | 30.6µM*
Cc1nc(N2CCC(NC(=O)c3ccccn3)CC2)cc(C(F)(F)F)n1 | ? | i | 4.8% | ? | ? | . | . | . | .
OC1CC(c2cc(N3CCN(c4nsc5ccccc45)CC3)ncn2)C1 (stereo not given) | 11.2µM* | i | -11.2% | 1.58µM* | 17.8µM* | 2.73µM* | 3.06µM* | -12.5% | 2.43µM*
COc1ccc(-c2cc(C(=O)NC3CCc4ccccc43)c3cnn(C)c3n2)cc1 (stereo not given) | -15.5% | . | . | . | -21.5% | . | . | . | .
CC(C)C1=NOC2(CCN(Cc3ccc(C(F)(F)F)cc3)CC2)C1 | ? | i | -7.8%[88.5 µM] | 11.2µM* | ? | 25µM* | 31.4µM* | 1.4%[86.2 µM] | 19.8µM*
CN(C)c1cccc(-c2cnc3[nH]cc(CC(=O)N4CCOCC4)c3c2)c1 | 79.4µM* | i | i | 31.6µM* | ? | 22.2µM* | 28µM* | ? | 25µM*
O=C(Nc1ccc(F)cc1)C1CCN(c2cc(C(F)(F)F)ncn2)CC1 | -30.4% | i | i | ? | -32.7% | 21.7µM* | ? | -0.5% | 24.3µM*
O=C(NCC1(COc2cnccn2)C[C@@H](O)[C@@H](O)C1)c1cccnc1 (stereo not given in full) | -21.7%[172 µM] | i | i | 0.6%[70.6 µM] | 1.7%[174 µM] | . | . | . | .
COc1ccc(C2Cn3nnc(C(=O)N4CCN(C(=O)c5cccc(F)c5)CC4)c3CO2)cc1 (stereo not given) | ? | i | i | ? | ? | 21.7µM* | 21.7µM* | -1.3% | 21.7µM*
Cc1nc(N2CCC(NC(=O)Cc3ccccc3Cl)CC2)cc(C(F)(F)F)n1 | ? | i | -0.4% | 10µM* | ? | 19.3µM* | 17.2µM* | 1.8% | 10.9µM*
COc1cc(OC)c(NC(=O)Cn2c(N(C)Cc3ccccc3)nc(C)cc2=O)cc1Cl | 22.4µM* | i | i | 10µM* | ? | 21.7µM* | 21.7µM* | -2.3% | 19.3µM*
O=C(NCc1nc(-c2ncccn2)no1)C(c1cccnc1)N1CCCC1 (stereo not given) | -7.4% | i | -7.9%[11.5 µM] | 3.4% | 1.3% | . | . | . | .
CCCC(=O)Nc1ccc(C2OC(=O)N(Cc3ccc(F)cc3)C2C(=O)NCc2ccccc2)cc1 (stereo not given) | ? | i | 3.2% | -3.0% | ? | . | . | . | .
CCN(CC)C(=O)N1CC(Oc2ccc(-c3noc(COC)n3)cc2)C1 | ? | i | -7.9% | 10µM* | ? | 9.68µM* | 8.62µM* | 3.1% | 6.85µM*
CCC1=C(C(=O)OC)C(c2ccccc2F)N2C(CC(=O)N3CCCC3)=CSC2=N1 (stereo not given) | -16.9% | i | i | ? | -25.8% | -29.3% | ? | 2.8% | ?
CCNc1cc(N2CCC(CCC(=O)N3CCCN(c4ncccn4)CC3)CC2)ncn1 | ? | i | i | ? | -24.4% | 24.3µM* | ? | 1.6% | 24.3µM*
CC(C)CN(C)C(=O)c1cc(-c2cnn(C(C)C)c2)nc2cc(F)ccc12 | -28.9% | ? | -2.9% | 1.6% | ? | . | . | . | .
O=C(c1ccco1)N1CCc2c(nc(-c3ccc(F)cc3)[nH]c2=O)C1 | 2.9% | i | -7.9% | -11.5% | ? | . | . | . | .
O=C(NCc1ccc(N2CCCC2)cc1)C1CCCN(c2cnn(Cc3ccccc3)c(=O)c2)C1 (stereo not given) | ? | i | -27.9% | ? | ? | ? | ? | -1.5% | ?
O=C1Nc2ccccc2CN(CC2CCCCC2)C12CCNC2 (stereo not given) | 89.1µM* | . | -1.5% | . | 22.4µM* | ? | 13.5µM* | 4.4% | -7.4%
O=C(c1cc(F)cc(F)c1)N1CCC(Cc2nc(-c3ccccc3)no2)CC1 | ? | i | i | 7.08µM* | ? | 6.11µM* | 6.11µM* | -1.7% | 5.44µM*
OCC1(CCOc2ccccc2)CCCN(c2ncnc3sccc23)C1 (stereo not given) | ? | i | -8.9% | 1.78µM* | ? | 2.73µM* | 3.85µM* | -0.4% | 2.17µM*
O=C(c1cccc(F)c1)N1CCC(Cc2nc(-c3cnccn3)no2)CC1 | -22.8% | i | -6.9% | -1.8% | -19.7% | . | . | . | .
Cc1nn2c(c1-c1cccnc1N1CCOCC1)N(C(=O)Cc1cccc(Cl)c1)CCC2 | 3.8% | i | 1.4% | -21.0% | ? | -26.9% | ? | 0.1% | 6.6%
SMILES | HEK cytotox | FLuc inh | GPT2 inhibitor | hNpr1 antagonist | 3T3 cytotox | Npr1 antag conf | NPR2 antag | FLuc inh counter | GloSensor ctrl
COc1cccc(-c2noc(CC3CCN(C(=O)c4ccc(C)cc4)CC3)n2)c1 | ? | i | 1.1% | 3.55µM* | ? | 4.85µM* | 5.44µM* | 2.3% | 4.32µM*
Cc1ccccc1-c1nc2cc3c(cc2cc1CN1CCC[C@H]1CO)OCO3 | i | i | i | -1.3% | -10.3% | . | . | . | .
COc1cc(F)ccc1-c1cn(C)c(=O)n2cc(CN3CCNC(=O)C3)nc12 | -25.2%[172 µM] | i | 0.4%[88.5 µM] | 1.3%[70.6 µM] | ? | . | . | . | .
CC1=C[C@@H](CNS(C)(=O)=O)[C@H](C(C)C)C[C@H]1Cc1nc2ccccc2n1C | ? | i | ? | 28.2µM* | ? | 35.3µM* | 28µM* | 0.4%[86.2 µM] | 31.4µM*
COc1ccc(S(=O)(=O)NC[C@H]2COCc3nc4c(C)cccc4n32)cc1 | ? | i | 2.7%[88.5 µM] | 25.1µM* | ? | 17.7µM* | 22.2µM* | 0.0%[86.2 µM] | 14µM*
Fc1ccc(C2Cn3nnc(-c4nc(-c5ccc(OC(F)(F)F)cc5)no4)c3CO2)cc1 (stereo not given) | -5.6% | i | i | -4.1% | -27.2% | . | . | . | .

Source: PubChem (National Center for Advancing Translational Sciences (NCATS))
